ssDAF12 agonist: activates DAF-12 receptor from parasite S. stercoralis | activation, % at 6.8 µM | AID 652126 | actives 1% (n = 370,000) | HEK293 ssDAF-12/GRIP1 lit1-tk-luc reporter, luminescence; % of 3 µM dafachronic acid response;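 active means activation above the mean over all tested compounds plus 3 SD, cut at about 0.9% in these data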;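 further: 0% = DMSO-only wells and 100% = 3 µM delta7-dafachronic acid wells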
hgDAF-12 ag: agonists of H. glycines DAF-12 nuclear receptor. HEK293 GAL4-hgDAF12 UAS-luciferase reporter, agonist luminescence; normalized to butyrate control. activation, % at 6.8 µM. actives 1.8% (n = 370,000). AID 687014;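 active means activation above a cutoff set at the mean of all screened compounds plus 3 SD, cut at about 10% in these data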;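 further: 0% = DMSO wells and 100% = sodium butyrate wells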
APP 5'UTR act: activates APP 5'UTR luciferase reporter; activation, % at 2 µM; actives 1% (n = 190,000); SH-SY5Y APP 5'UTR luciferase reporter, luminescence; zero percent = DMSO vehicle wells;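 active means activation above a set limit, based on mean plus 3 SD of controls, cut at about 140% in these data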
NF-kB expr up: NF-kB expression increase, human neuronal cells | NF-kB reporter expression; stronger effect = higher value | fold change at 12.5 µM | actives 1.6% (n = 190,000) | AID 1239; in the data active means fold change above about 3.3
hcDAF12 agonist: H. contortus DAF-12 activation, primary screen. HEK293 hcDAF-12 lit1-tk-luc reporter, luminescence; 0% DMSO, 100% Δ7-dafachronic acid. activation, % at 6.8 µM. actives 1.4% (n = 370,000);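 active means activation above the mean of all tested compounds plus 3 SD, cut at about 5.5% in these data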;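 further: 100% = response to 3 µM Δ7-dafachronic acid high control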
* hit, by the source's call; nt = not tested or not shown. Most compounds without a hit are left out; they make up all but 3.4% or so of the library.

SMILES	ssDAF12 agonist	hgDAF-12 ag	APP 5'UTR act	NF-kB expr up	hcDAF12 agonist
Cc1ccc(OCc2cc(C(=O)N3CCN(c4ccccc4)CC3)no2)cc1C	0	13*	nt	nt	4
CCOC(=O)N(C)[C@H]1C[C@H]2c3[nH]c4cccc(-c5cccc(F)c5)c4c3CCN2C(=O)[C@H]1[C@H](C)O	-2	-2	nt	nt	-3
Cc1ccccc1-c1nnc2n1N=C(c1ccc(O)c(O)c1)CS2	-2	-7	nt	nt	-3
COc1cc(/C=N/n2c(-c3cc(-c4ccccc4)n[nH]3)n[nH]c2=S)ccc1OCc1ccccc1	0	7	nt	nt	0
CCc1ccc2nc(NC(=O)CN3C(=O)NC4(CCCC4)C3=O)sc2c1	1	11*	nt	nt	2
CCN(N=O)c1ccc(C=C2C=Cc3ccccc32)cc1	0	19*	nt	nt	5.8*
O=C(COC(=O)c1nc(Cl)ccc1Cl)Nc1ccc(Cl)cn1	1.0*	0	nt	nt	5.7*
COc1cccc(NC(=O)CN(C2=NC3CS(=O)(=O)CC3S2)c2cccc(C)c2)c1 (centres undefined)	1.2*	1	nt	nt	0
COc1ccc(NC(=O)c2ccc3c(c2)OCO3)cc1[N+](=O)[O-]	0	4	37	1.2	1
C[C@H]1[C@@H](OC(=O)NC2CCC2)CC[C@@]23CCCN2C(=O)CCC[C@@H]13	-1	2	nt	nt	-3
CCN(CC)CCn1c2ccccc2c2nc3ccccc3nc21	0	6	nt	nt	6.1*
COc1ccc(-n2nc3cc(C)c(NC(=O)C(C)C)cc3n2)cc1	nt	nt	83	1.1	nt
C/C(=C\C(=O)Nc1nccs1)c1ccccc1	0	12*	50	2.6	3
COc1ccc2c(c1)CCc1c(C(=O)N3CCCCCC3)noc1-2	-1	8	130	3.4*	3
CCOC(=O)C(C)N1C(=O)S/C(=C/c2cc(C)n(-c3ccccn3)c2C)C1=O (centres undefined)	0	5	140*	1.8	1
CCOC(=O)CC[C@@]1(C(=O)OCC)C[C@@H](CC(=O)NCCCOC)C(=O)N2CCCC=C21	1.6*	0	nt	nt	0
CCc1nc(SCCO)c2oc3ccccc3c2n1	-1	-1	17	1.2	-3
COCC(=O)N1CCCc2ccccc21	0	4	-9	1.1	6.3*
Cc1occc1C(=O)Nc1cc(C(C)(C)C)on1	0	12*	148*	4.5*	4
CC(C)=CCC/C(C)=C/C[C@]12C[C@H](C(=O)O)N(C(=O)OC(C)(C)C)[C@@H]1N(C(=O)OC(C)(C)C)c1ccccc12	-1	-4	nt	nt	2
O=S(=O)(c1ccc(Cl)cc1)N1c2ccccc2Oc2nc3ccccc3nc21	-1	1	15	1.1	-1
COC(=O)C1CN(Cc2ccc(OC)cc2)CCS(=O)(=O)N1Cc1ccc(F)cc1 (centres undefined)	-2	-1	nt	nt	0
CCOC(=O)c1c(C)oc2c1c(C(c1ccncc1)N1CCOCC1)c(O)c1ccccc12 (centres undefined)	0	3	82	1.9	0
CC1(C(=O)N/N=C/c2ccccc2)CC1(Br)Br (centres undefined)	-1	-2	-5	1.1	0
CCN(CC)c1ccc(C(=O)OCC(=O)Nc2sccc2C#N)cc1	0	11*	45	2.1	5
SMILES	ssDAF12 agonist	hgDAF-12 ag	APP 5'UTR act	NF-kB expr up	hcDAF12 agonist
O=c1oc2ccccc2cc1-c1nnc(NCc2ccco2)s1	0	12*	147*	5.4*	5
COc1ccc(/C(N)=N/OC(=O)c2ccc3c(c2)OCO3)cc1	-1	6	60	2.9	6.0*
CCOC(=O)C1CCN(C(=O)c2cc3cc(Cl)ccc3[nH]2)CC1	-1	4	nt	nt	6.5*
CCOC(=O)[C@]12CCCCC/C=C\1N(CCc1ccc(Cl)cc1)C(=O)[C@H]2CC(=O)NCCC(C)C	-1	-2	nt	nt	-3
Nc1c(C(=O)N/N=C/c2cccnc2)oc2nc(-c3ccccc3)cc(-c3ccco3)c12	0	3	nt	nt	3
COc1ccc(OCC(=O)N/N=C2\CCCc3ccccc32)cc1	1.0*	-3	6	1.1	3
Cc1n[nH]c(C)c1S(=O)(=O)NCCc1c[nH]c2ccccc12	-1	-2	nt	nt	1
CN(C)c1ccc(Cn2c(=O)n(Cc3ccc(C(=O)NCC4COC4)cc3)c(=O)c3ccccc32)cc1	-1	-1	nt	nt	-2
O=C(Nc1cccnc1)c1noc2c1CCCC2	-1	6	37	1.6	2
C=CCN1C(=O)[C@H](CC(=O)N2CCN(C(=O)C3CC3)CC2)[C@@]2(C(=O)OCC)CCCC=C12	-1	3	nt	nt	-1
O=C(C1CCN(c2cncnc2)CC1)N1CCOCC1	0	3	nt	nt	0
O=C1C2C3C=CC(C4CC34)C2C(=O)N1/N=C/c1c[nH]c2ccccc12 (centres undefined)	2.2*	10*	62	1.4	6.0*
Fc1ccccc1-c1n[nH]c(=S)n1N=Cc1ccc(-c2ccccc2)cc1	0	-2	nt	nt	0
CCOC(=O)[C@@H]1c2[nH]c3ccccc3c2C[C@@]2(C(=O)OC)C=CCN12	1.5*	1	nt	nt	3
O=C(N/N=C/c1ccc([N+](=O)[O-])o1)C1CCCC1	-2	-7	nt	nt	0
COc1ccc(S[C@]2(C(=O)N3CCN(c4ncccn4)CC3)CC(=O)N(C(=O)/C=C/c3ccccc3)[C@@H]2c2ccc(OC)cc2)cc1	-1	-3	nt	nt	-1
Nc1c(C(=O)Nc2cccc(C(=O)O)c2)sc2nc3c(cc12)CCCC3	-1	11*	nt	nt	3
Oc1ccc(CNc2ccccc2Br)c2cccnc12	-2	-5	nt	nt	-2
C=CCN(CC#Cc1ccc(C(F)(F)F)cc1)CC=C	-1	-4	nt	nt	3
COC(=O)/C(=C\Nc1ccccc1N)c1ncc(C(F)(F)F)cc1Cl	1	12*	40	3.3*	5.7*
CCCCC#Cc1ccccc1COC[B-](F)(F)F	-1	-6	nt	nt	-3
O=C(NCCc1c[nH]c2ccccc12)OCc1cn(Cc2cc(F)ccc2F)nn1	-1	-3	nt	nt	1
O=c1c2ccccc2n(Cc2ccco2)n1[C@@H](Cc1ccccc1)Cn1cc(C2CCCC2)nn1	-1	-2	nt	nt	-1
OC1CCC(Nc2ccn3nc(-c4cccc(Cl)c4)cc3n2)CC1 (centres undefined)	-1	3	nt	nt	0
CCCC(=O)N1CCC(C(=O)NC2CCCc3ccccc32)CC1 (centres undefined)	-2	0	nt	nt	-2
SMILES	ssDAF12 agonist	hgDAF-12 ag	APP 5'UTR act	NF-kB expr up	hcDAF12 agonist
C/C(=N\NC(=O)c1cccnc1)c1ccc(Br)cc1	0	1	nt	nt	2
Cc1ccc(C(=O)CSc2nnc(-c3ccccn3)n2-c2ccccc2)cc1	-1	2	nt	nt	-3
COCCCn1c(SCC(=O)Nc2ccc(C(C)=O)cc2)nc2ccccc2c1=O	-1	11*	-1	1.5	0
COc1ccccc1Cc1c(-c2cccc(Br)c2)nc2ccc(C)cn12	1.2*	12*	nt	nt	5
CC1=NN(c2ccccc2)C(=O)/C1=C\c1sccc1C	1.7*	2	nt	nt	3
COC(=O)[C@]1(CNS(=O)(=O)c2ccc(F)cc2)CC(=O)N(C)[C@@H]1c1ccccc1	-1	0	nt	nt	-2
CCN(CC)CCn1c(NC(=O)c2ccc(Cl)cc2)nc2ccccc21	1.0*	4	15	1.2	5.7*
COc1cc(C=NNC(=O)CN2CCN(Cc3ccc(C)cc3)CC2)cc(OC)c1O	-1	-1	nt	nt	0
